This is an account of results in PubChem BioAssay (NCI).

About 83,000 compounds went through this panel and 20% of them were active in at least one assay; those are over-represented in the sample as a whole.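 96-well plates, one dose, 48 hours. Percent growth reported; active if below 10.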 A number with no mark means an inactive call. The source made the active and inactive calls.

Test systems include NCI-H23 lung; NCI-H226 lung; NCI-H322M lung; HOP-62 NSCLC; NCI-H460 lung; HOP-92 NSCLC; NCI-H522 lung; A549/ATCC NSCLC; 786-0 renal; COLO 205 colon; DU-145 prostate; K-562 leukemia; MALME-3M melanoma; MDA-MB-231 breast; RXF 393 renal; SF-268 CNS; SF-295 CNS; SF-539 CNS; UACC-257 melanoma; M14 melanoma.
Common to all, as to assay: NCI-60 one-dose screen, 48 h (100 = growth as untreated, 0 = no growth, -100 = all killed)
Holding throughout (conditions): 10 µM unless noted

With `Cc1ccc2c(c1)sc1nc(-c3c[nH]c4ccccc34)c(Nc3ccccc3)n12`, the growth in the experiment on NCI-H23 lung was 98.4%; in the experiment with NCI-H226 lung, 98.6%; in the experiment on NCI-H322M lung, 106%; in the experiment on HOP-62 NSCLC, 96.1%; in the experiment with NCI-H460 lung it was 101%; with HOP-92 NSCLC, 101%. Moreover, the growth in the experiment with NCI-H522 lung was 90.6%; in the experiment on A549/ATCC NSCLC it was 101%; in the experiment on 786-0 renal it was 105%; with COLO 205 colon it was 107%; in the experiment on DU-145 prostate, 108%; with K-562 leukemia, 94.4%. For the same compound, the growth is 101% in the experiment on MALME-3M melanoma; 93% with MDA-MB-231 breast; 111% with RXF 393 renal; 101% in the experiment with SF-268 CNS; 100% with SF-295 CNS; 97.2% in the experiment with SF-539 CNS. Also, the growth in the experiment on UACC-257 melanoma is 105%; with M14 melanoma, 107%.

On to `N=C(N)c1ccc(-c2ccc(-c3ccccc3)o2)o1`, for which the growth in the experiment with NCI-H23 lung was 49.6%; in the experiment with NCI-H226 lung, 78.5%; in the experiment on NCI-H322M lung, 60.3%; in the experiment on HOP-62 NSCLC, 46.9%; with NCI-H460 lung, 6.8% (active); in the experiment on HOP-92 NSCLC, 24.2%. The growth in the experiment on NCI-H522 lung was 50.5%; in the experiment on A549/ATCC NSCLC it was 26.2%; in the experiment with 786-0 renal, 33.4%; in the experiment on COLO 205 colon, -73.1% (active); with DU-145 prostate, 46.3%; in the experiment on K-562 leukemia, 9.73% (active). Further, the growth with MALME-3M melanoma was 50.3%; in the experiment with MDA-MB-231 breast it was 29.8%; in the experiment on RXF 393 renal, 47%; with SF-268 CNS it was 38.1%; in the experiment on SF-295 CNS, 44%; with SF-539 CNS it was 35.3%. The growth in the experiment with UACC-257 melanoma was 69.3%; in the experiment with M14 melanoma, 14.1%.

As for `COCCn1cc(-c2nc(-c3c[nH]c4ncccc34)cs2)c2ccccc21`, the growth with NCI-H23 lung was 40.7%; in the experiment with NCI-H226 lung it was 48.2%; in the experiment on NCI-H322M lung, 43.4%; in the experiment on HOP-62 NSCLC, 47.2%; in the experiment on NCI-H460 lung, 22.6%; in the experiment on HOP-92 NSCLC, 2.56% (active). In addition, the growth is 46.7% in the experiment on NCI-H522 lung; 52.2% in the experiment on A549/ATCC NSCLC; 77.9% in the experiment on 786-0 renal; 24.8% with COLO 205 colon; 85.5% in the experiment on DU-145 prostate; 28.5% in the experiment with K-562 leukemia. The growth with MALME-3M melanoma is 97.8%; with MDA-MB-231 breast, 22.5%; with RXF 393 renal, 51.6%; with SF-268 CNS, 63.9%; in the experiment on SF-295 CNS, 68.8%; with SF-539 CNS, 68.4%. In addition, the figures for the growth with UACC-257 melanoma and with M14 melanoma were 87.3% and 68.6%, respectively.

With `O=C(/C=C/c1ccccc1)N(C1CCCCC1)C1CCCCC1`, the growth is 74.3% with NCI-H23 lung; 84.7% with NCI-H226 lung; 105% in the experiment on NCI-H322M lung; 131% with HOP-62 NSCLC; 86.8% with NCI-H460 lung; 84.3% in the experiment on HOP-92 NSCLC. Further, the growth in the experiment with NCI-H522 lung is 70.9%; in the experiment on A549/ATCC NSCLC, 73.8%; with 786-0 renal, 82.2%; with COLO 205 colon, 99.9%; in the experiment with DU-145 prostate, 104%; in the experiment with K-562 leukemia it was 81.1%. Also, the growth with MALME-3M melanoma is 104%; in the experiment on MDA-MB-231 breast, 86%; in the experiment on RXF 393 renal, 84.7%; in the experiment on SF-268 CNS, 104%; in the experiment with SF-295 CNS it was 78.1%; in the experiment with SF-539 CNS, 105%. The growth with UACC-257 melanoma was 80.7%; in the experiment with M14 melanoma, 87.6%.

`Clc1cccc(C2Cc3cnccc3-c3[nH]c4ccncc4c32)c1` (stereo not given): the growth was 35% in the experiment with NCI-H23 lung; 52.1% in the experiment with NCI-H226 lung; 73.2% with NCI-H322M lung; 67.3% with HOP-62 NSCLC; 19.1% in the experiment on NCI-H460 lung; 39.1% with HOP-92 NSCLC. For the same compound, the growth in the experiment on NCI-H522 lung is 51.9%; in the experiment on A549/ATCC NSCLC, 42.9%; with 786-0 renal, 59.7%; with COLO 205 colon, 23.4%; with DU-145 prostate it was 69.6%; with K-562 leukemia it was 23.6%. In addition, the growth in the experiment on MALME-3M melanoma was 52.2%; with MDA-MB-231 breast, 44.8%; with RXF 393 renal, 69.1%; with SF-268 CNS, 57.7%; in the experiment on SF-295 CNS, 28.6%; with SF-539 CNS, 65.5%. In addition, the growth with UACC-257 melanoma was 29.9%; in the experiment with M14 melanoma, 58.4%.

As for `C#CCOc1cccc(Nc2ncnc3cc(NC(=O)CCl)ccc23)c1`, the growth is -65% (active) with NCI-H23 lung; -26.7% (active) in the experiment on NCI-H226 lung; -13.9% (active) in the experiment on NCI-H322M lung; -61.6% (active) in the experiment on HOP-62 NSCLC; -55.3% (active) in the experiment on NCI-H460 lung; -76.9% (active) in the experiment on HOP-92 NSCLC. Further, the growth in the experiment with NCI-H522 lung is -76.1% (active); in the experiment with A549/ATCC NSCLC, -59.4% (active); in the experiment with 786-0 renal it was -69.1% (active); with COLO 205 colon, -79.9% (active); in the experiment with DU-145 prostate it was -77.1% (active); with K-562 leukemia, -43% (active). In addition, the growth is -73.4% (active) in the experiment on MALME-3M melanoma; -78.9% (active) with MDA-MB-231 breast; -75.6% (active) in the experiment on RXF 393 renal; -55.8% (active) in the experiment on SF-268 CNS; -92.8% (active) with SF-295 CNS; -80.4% (active) with SF-539 CNS. Also, the growth in the experiment with UACC-257 melanoma was -43.3% (active); in the experiment with M14 melanoma, -56.1% (active).

Regarding `COCCn1cc(-c2nc(-c3cn(CCOC)c4ncccc34)cs2)c2cc(F)ccc21`, the growth in the experiment with NCI-H23 lung was 53.5%; in the experiment on NCI-H226 lung it was 75.4%; in the experiment on NCI-H322M lung, 46.9%; with HOP-62 NSCLC, 74.4%; with NCI-H460 lung, 49.7%; in the experiment with HOP-92 NSCLC, 56.9%. Further, the growth in the experiment with NCI-H522 lung was 33.3%; in the experiment with A549/ATCC NSCLC, 53.7%; in the experiment on 786-0 renal, 76.6%; in the experiment with COLO 205 colon, 35.5%; in the experiment with DU-145 prostate it was 86.1%; with K-562 leukemia, 63.7%. Moreover, the growth in the experiment on MALME-3M melanoma is 95.3%; in the experiment with MDA-MB-231 breast, 44.9%; with RXF 393 renal, 86.5%; in the experiment on SF-268 CNS it was 91.6%; in the experiment on SF-295 CNS it was 74.7%; in the experiment on SF-539 CNS, 76.1%. For the same compound, the growth in the experiment on UACC-257 melanoma is 69.5%; in the experiment on M14 melanoma, 66.6%.

Turning to `FC(F)(F)c1[nH]ncc1-c1nc2ccc3[nH]ncc3c2c2c1CCCC2`, the growth in the experiment with NCI-H23 lung is 7.15% (active); in the experiment with NCI-H226 lung it was 10.1%; in the experiment with NCI-H322M lung, 3.13% (active); in the experiment on HOP-62 NSCLC, 1.07% (active); in the experiment with NCI-H460 lung, 5.86% (active); in the experiment with HOP-92 NSCLC, 31.2%. Further, the growth is -16.9% (active) in the experiment on NCI-H522 lung; 0.818% (active) in the experiment on A549/ATCC NSCLC; -23.8% (active) with 786-0 renal; -8.58% (active) in the experiment with COLO 205 colon; 6.89% (active) in the experiment with DU-145 prostate; 18.7% in the experiment with K-562 leukemia. The growth is 8.51% (active) with MALME-3M melanoma; 14.5% in the experiment with MDA-MB-231 breast; -62.9% (active) with RXF 393 renal; 8.87% (active) with SF-268 CNS; 24.3% in the experiment on SF-295 CNS; -35.1% (active) with SF-539 CNS. Also, the growth with UACC-257 melanoma is 17.6%; in the experiment on M14 melanoma it was 12.5%.
